# Assay results: PubChem BioAssay (Tox21)
# Results filed as inconclusive are left out. Calls of active or inactive are those of the source. The call rests on the fitted dose curve; in most records, active means well fitted cell-killing curve with a large enough effect in the repeat runs; inconclusive means weak or mixed curves; inactive means flat fitted curve, though single readings scatter.
# Experiment: qHTS assay to identify small molecule antagonists of the estrogen receptor beta (ER-beta) signaling pathway - cell viability counter screen (AID 1259382); further: nearly all actives have a fitted effect of over 55% in size
# Settings: ER-beta-UAS-bla HEK293T viability, CellTiter-Glo luminescence, 16 h; series mostly up to 92.4 µM
# Source text: U.S. Tox21 Program National Center for Advancing Translational Sciences [NCATS] NIH Chemical Genomics Center [NCGC] U.S. Environmental Protection Agency [EPA] National Institutes of Environmental Health Sciences [NIEHS] National Toxicology Program [NTP] U.S. Food and Drug Administration [FDA] Tox21 Assay Overview: Estrogen receptor (ER), a nuclear hormone receptor, plays an important role in development, metabolic homeostasis and reproduction. Two subtypes of ER, ER-alpha and ER-beta, have similar expression patterns with some uniqueness in both types. Endocrine disrupting chemicals (EDCs) and their interactions with steroid hormone receptors like ER causes disruption of normal endocrine function. To identify the compounds that inhibit ER signaling, an ER-beta-UAS-bla GripTite cell line (Life Technologies, Madison, WI, USA) containing a beta-lactamase reporter gene under the control of an UAS response element was used to screen Tox21 10K compound library. The cytotoxicity of the Tox21 compound library against the ER-beta-bla cell line was tested in parallel by measuring the cell viability using CellTiter-Glo assay in the same wells.
# Tox21 Assay Protocol Summary: ER-beta-UAS-bla HEK293T cells were dispensed at 2,000 cells/4 uL of assay medium containing 2% charcoal stripped FBS per well into black wall/clear-bottom 1536-well plates using a Multidrop Combi (ThermoFisher Scientific, Waltham, MA) dispenser. After the assay plates were incubated at a 37C and 5% CO2 for 6 hr, 23 nL of compounds dissolved in DMSO, positive controls or DMSO only was transferred to the assay plate by a Pintool station (Kalypsys, San Diego, CA), followed by addition of 1 uL (1nM as final concentration) of 17-beta-estradiol (E2) in assay medium using a Flying Reagent Dispenser (FRD, Aurora Discovery, San Diego, CA). The plates were incubated at 37C and 5% CO2 for 16 hr. Then 1 uL of LiveBLAzer B/G FRET substrate was added using a Flying Reagent Dispenser, the plates were incubated at room temperature for 2 hours, and fluorescence intensity was measured by an Envision plate reader (PerkinElmer, Shelton, CT). For cell viability readout that measures cytotoxicity, 4 uL/well of CellTiter-Glo reagent was added into the assay plates using a FRD. After 30 min incubation at room temperature, the luminescence intensity in the plates was measured using a ViewLux (PerkinElmer) plate reader.
# On the % scale 0 is the no-effect control and ±100 the full control effect.
SMILES,outcome,"activity change, negative = cytotoxicity"
Cc1oc(=O)oc1CN1CCN(c2cc3c(cc2F)c(=O)c(C(=O)O)c2n3C(C)S2)CC1 (stereo not given),inactive,
C=CC(C)(O)CC/C=C(\C)CC (stereo not given),inactive,
CCCCCCCCCCCCCC(=O)OC,inactive,
Cc1nc2n(c(=O)c1CCN1CCC(C(=O)c3ccc(F)cc3)CC1)CCS2,inactive,
C[N+](C)(C)CC(O)CCl (stereo not given),inactive,
CCCCCCCC[Si](OCC)(OCC)OCC,inactive,
CCCC(C)CC (stereo not given),inactive,
CCC(CO)CO,inactive,
C1CCN2C[C@@H]3C[C@@H](CN4CCCC[C@@H]34)[C@H]2C1,inactive,
BrC/C=C/CBr,,3.59% [at 19 µM] (inactive)
O=C(O)c1ccccc1C(=O)Nc1ccc(S(=O)(=O)Nc2nccs2)cc1,inactive,
CCc1nccnc1C,inactive,
C=CCOc1c(Br)cc(Br)cc1Br,inactive,
Cc1ccccc1N1CCN(CCc2nnc3n2CCCC3)CC1,inactive,
NCCc1ccn[nH]1,inactive,
O=C1CC[C@H](C(=O)N2CCCCC2)N1,inactive,
Nc1cc(S(=O)(=O)O)ccc1S(=O)(=O)O,inactive,
C[Si]1(C)N[Si](C)(C)N[Si](C)(C)N1,inactive,
c1ccccc1,inactive,
O=C1NC2NC(=O)NC2N1 (stereo not given),inactive,

SMILES,outcome,"activity change, negative = cytotoxicity"
CCC(C)(CCC(C)C)C(=O)[O-].CCC(C)(CCC(C)C)C(=O)[O-].[Zn+2] (stereo not given),inactive,
CNCc1ccccc1,inactive,
CCC1Nc2cc(Cl)c(S(N)(=O)=O)cc2S(=O)(=O)N1 (stereo not given),inactive,
CCCCCCCCCCCCCCCC(=O)NCCO,inactive,
C[C@@H]1C[C@H]2[C@@H]3C[C@H](F)C4=CC(=O)C=C[C@]4(C)[C@@]3(F)[C@@H](O)C[C@]2(C)[C@@]1(O)C(=O)CO,inactive,
CC(C)COC(=O)/C=C/c1ccccc1,inactive,
CC(=O)N1CCN(c2ccc(O)cc2)CC1,inactive,
O=S(=O)(O)SSS(=O)(=O)O,inactive,
C1=C\CC/C=C\CC/1,inactive,
CCC1COC(=O)O1 (stereo not given),inactive,
CCC(C)N (stereo not given),inactive,
CC(C)CCC(=O)CCC(C)C,inactive,
CO/N=C(/C(=O)N[C@@H]1C(=O)N2C(C(=O)O)=C(Cn3nnc(C)n3)CS[C@H]12)c1csc(N)n1,inactive,
FC(F)(F)c1ccc(Cl)cc1Cl,inactive,
Nc1cc(C(=O)O)ccc1Cl,inactive,
Cc1cccc(Nc2ccncc2S(=O)(=O)NC(=O)NC(C)C)c1,inactive,
O=C(/C=C/c1ccccc1)NCCO,inactive,
CN=C(NC#N)NCCSCc1csc(N=C(N)N)n1,inactive,
CCCCC[Si](OCC)(OCC)OCC,inactive,
O=C(Oc1ccccc1C(=O)O)c1ccccc1O,inactive,
